Bioassay records from PubChem BioAssay.
TDP1 block – qHTS Assay for Inhibitors of Tyrosyl-DNA Phosphodiesterase (TDP1) | recombinant TDP1, AlphaScreen DNA substrate cleavage | Potency, µM (highest dose often 130 µM), most hits filed as inhibitors | hit rate 0.28% among 350,000 | AID 485290, 2010; note: nearly all actives have a fitted effect of over 40% in size
Target sequence (Q9NUW8 whole entry, looked up): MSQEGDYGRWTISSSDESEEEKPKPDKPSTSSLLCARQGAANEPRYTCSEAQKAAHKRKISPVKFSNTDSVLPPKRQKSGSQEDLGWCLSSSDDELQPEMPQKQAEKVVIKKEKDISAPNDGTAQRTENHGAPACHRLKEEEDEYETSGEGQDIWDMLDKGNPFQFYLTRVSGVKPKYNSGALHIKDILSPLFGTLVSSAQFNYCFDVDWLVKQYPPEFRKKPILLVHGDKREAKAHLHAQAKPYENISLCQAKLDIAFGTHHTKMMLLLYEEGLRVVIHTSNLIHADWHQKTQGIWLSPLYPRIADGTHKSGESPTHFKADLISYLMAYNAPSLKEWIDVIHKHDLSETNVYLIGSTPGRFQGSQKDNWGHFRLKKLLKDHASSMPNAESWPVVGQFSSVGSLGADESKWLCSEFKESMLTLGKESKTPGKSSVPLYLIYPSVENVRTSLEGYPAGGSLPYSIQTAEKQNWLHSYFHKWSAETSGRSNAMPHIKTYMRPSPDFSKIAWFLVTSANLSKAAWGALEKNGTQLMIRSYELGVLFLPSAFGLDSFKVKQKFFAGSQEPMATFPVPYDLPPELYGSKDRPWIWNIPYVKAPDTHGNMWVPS
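Tdp1 1 nM final; 15 min RT w/ cpd; substrate 15 nM, 5 min; beads 10 ug/ml, 10 min; AlphaScreen read. Neg ctrl: no enzyme.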
TGFb inhibitor – qHTS for Inhibitors of TGF-b | Potency, µM (titrated, usually from 46.1 µM), most hits filed as inhibitors | AID 588855, 2011 | HepG2 CAGA-GFP TGF-b/SMAD3 reporter, GFP fluorescence, 18 h; TGF-beta stimulated, 500 pg/mL final | hit rate 1.2% among 410,000; note: nearly all actives have a fitted effect of over 65% in size
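TGF-beta reporter screen: HEPG2 CAGA-GFP, 1% FBS, 500 pg/mL TGF-beta final, 18 h; per-cell GFP summed per well; curves fitted and categorized by class.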
TDP1 cell noCPT – qHTS for Inhibitors of human tyrosyl-DNA phosphodiesterase 1 (TDP1): qHTS in cells in absence of CPT. hit rate 15% among 420,000. DT40 Tdp1-/- hTDP1 cells, no CPT, ATP luminescence, 48 h. Potency, µM (series often up to 46.2 µM), usual class: inhibitors; note: nearly all actives have a fitted effect of over 55% in size
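Luminescent ATP content (CellTiter-Glo) served as the growth readout. Knockout chicken DT40 cells expressing human TDP1 were exposed to compounds without camptothecin for a minimum 48 hr at 37 °C.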
IL-1B inflam inh – qHTS for Inhibitors of Inflammasome Signaling: IL-1-beta AlphaLISA Primary Screen. hit rate 4.7% among 360,000. activity change, % at 57.5 µM. AID 743279, 2014. THP-1 LPS/ATP IL-1B secretion, AlphaLISA, 16 h; hits give low values; in the data active = activity change below about -50%; inconclusive = mostly about -30% to -49%
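Secreted IL-1B measured by AlphaLISA bead assay after 16 h compound exposure of THP-1 cells; compounds (final up to 57.5 uM) added 1 h before LPS (250 ng/mL) and ATP (1.25 mM) stimulation; lower signal means less secretion.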
DT40 TDP1 CPT – qHTS for Inhibitors of human tyrosyl-DNA phosphodiesterase 1 (TDP1): qHTS in cells in presence of CPT | Potency, µM (series often up to 46.2 µM), most hits filed as inhibitors | hit rate 12% among 420,000 | AID 686979, 2013 | chicken DT40 Tdp1-/-;hTDP1 cells + 20 nM CPT, ATP luminescence, 48 h; note: nearly all actives have a fitted effect of over 55% in size
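Cell growth measured by CellTiter-Glo luminescence after a minimum 48 h, 37 C compound exposure with 20 nM CPT in Tdp1-knockout DT40 cells stably expressing hTDP1, seeded 400/well; qHTS titration format.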
HepG2 tox – qHTS for Inhibitors of TGF-b: Cytotox Counterscreen; HepG2 CAGA-GFP viability, ATP luminescence, 18 h; Potency, µM (titrated, usually from 46.1 µM), actives largely listed as cytotoxic; hit rate 0.76% among 410,000
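HepG2 CAGA-GFP cells (1000/well, DMEM with 1% FBS) received compound, then TGF-beta at 500 pg/mL final, and were incubated 18 hours at 37 degrees C. Viability was read by CellTiter-Glo luminescence. Media-only wells were set as complete cell-killing and DMSO as no toxicity.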
Of the large screens only hits and unclear results are named; the others gave an inactive call. This is a sample that favours compounds with a hit; in the whole collection about 18% have one here. Unless noted, calls come from the whole dose curve; as a rule, active = well fitted curve in the direction sought with a large enough effect; inconclusive = small, poorly fitted or top-dose-only effect, or another doubt; inactive = no such curve, though single readings can be large; an effect the other way counts as inactive or inconclusive.

CN1CCN(c2cc(-c3cccc(C(=O)O)c3)nc3ccnn23)CC1	none (no result: TDP1 block)
CCOc1ccc(CC(=O)NNC(=O)/C=C/C(=O)O)cc1	none
O=C(CSc1oc(-c2cccs2)nc1S(=O)(=O)c1ccc(F)cc1)NCC1CCCO1 (stereo not drawn)	TDP1 cell noCPT inconclusive, DT40 TDP1 CPT inconclusive
Cc1cc(OCC(=O)N2CCN(c3ccccn3)CC2)c(C)cc1Br	TDP1 cell noCPT inconclusive, DT40 TDP1 CPT inconclusive
CCCOc1ccc(CSc2ncn[nH]2)cc1	TDP1 cell noCPT 5.8µM, DT40 TDP1 CPT 4.6µM
CCOc1c2ccc(C(=O)NCc3ccc(C(F)(F)F)cc3C(F)(F)F)cc2nn1C	TGFb inhibitor inconclusive, IL-1B inflam inh -51
COc1ccc(CCC(C)N(C)Cc2ccccc2)cc1 (stereo not drawn)	TDP1 cell noCPT inconclusive
CCCCCCCCCCCCC/C=C\[C@@H](O)[C@@H](N)CO	TDP1 cell noCPT inconclusive (no result: TGFb inhibitor, IL-1B inflam inh, HepG2 tox)
COc1cc(OC)c2c(=O)c(-c3ccccc3)c(C)oc2c1OC	none (no result: TGFb inhibitor, IL-1B inflam inh, HepG2 tox)
CCCN(CCC)C(=O)C1CCCN(S(=O)(=O)c2cc(Br)cc3c2N(C(=O)CC)CC3)C1 (stereo not drawn)	TGFb inhibitor inconclusive, TDP1 cell noCPT 21µM, DT40 TDP1 CPT inconclusive (no result: IL-1B inflam inh)
Cc1nc(N/N=C/c2ccccn2)sc1C	TGFb inhibitor inconclusive, TDP1 cell noCPT 1.3µM, IL-1B inflam inh -101.4, DT40 TDP1 CPT 1.3µM
CCCCCC(=O)N1C[C@H](n2cc(COC(=O)c3ccccc3)nn2)[C@@H](O)C[C@@H]1c1ccc(Cl)cc1	TGFb inhibitor inconclusive, TDP1 cell noCPT 16µM, DT40 TDP1 CPT inconclusive (no result: TDP1 block)
O=C(CN1C(=O)C2CCCCN2C(=O)c2ccccc21)Nc1ccc(F)cc1 (stereo not drawn)	TGFb inhibitor inconclusive, TDP1 cell noCPT inconclusive, DT40 TDP1 CPT inconclusive
O=C(Nc1ccc2c(c1)CCC2)C1CCN(c2c3c(nc4ncnn24)CCC3)CC1	TGFb inhibitor inconclusive, TDP1 cell noCPT 21µM, DT40 TDP1 CPT 23µM
COc1cccc(OCc2cc(C(=O)N(Cc3nccn3C)C(C)C)no2)c1	none
COc1ccc(CNC(=O)c2ccc3nc(C(C)C)oc3c2)cc1OC	TGFb inhibitor inconclusive, TDP1 cell noCPT inconclusive, DT40 TDP1 CPT 23µM (no result: IL-1B inflam inh)
Nc1nc(N)c2cc(S(=O)(=O)c3cccc(C(F)(F)F)c3)ccc2n1	TDP1 cell noCPT 0.92µM, DT40 TDP1 CPT 3.7µM, HepG2 tox 1.3µM (no result: TDP1 block)
CCC(=O)Nc1ccc(/C=C(\C(C)=O)C(=O)c2ccccc2)cc1	TDP1 cell noCPT 23µM, IL-1B inflam inh -98, DT40 TDP1 CPT inconclusive (no result: TDP1 block)
Cc1ccc(C(=O)N2CC(=O)Nc3ccc(Br)cc3C2c2ccc(F)cc2)cc1C (stereo not drawn)	TGFb inhibitor inconclusive, TDP1 cell noCPT inconclusive, DT40 TDP1 CPT inconclusive (no result: IL-1B inflam inh)
COc1cc2c(cc1OC)C(C)N(C(=O)c1c(C)noc1C)CC2 (stereo not drawn)	TDP1 cell noCPT 13µM, DT40 TDP1 CPT inconclusive
O=[N+]([O-])c1cccc(/C=C/c2ccncc2)c1	IL-1B inflam inh inconclusive
CC1(c2ccc(F)cc2)OC(=O)c2c1ccc1ccccc21 (stereo not drawn)	TDP1 cell noCPT 18.4µM, DT40 TDP1 CPT inconclusive (no result: TDP1 block)
CC1CN(S(=O)(=O)c2cccc(C(=O)NCc3ccco3)c2)CC(C)O1 (stereo not drawn)	none
Cc1ccc(S(=O)(=O)NC(=O)C2(C)CCN2C(=O)Cc2ccc(C(C)(C)C)cc2)cc1 (stereo not drawn)	none (no result: TDP1 block)
C[C@H]1CN([C@@H](C)CO)C(=O)Cc2cc(NS(C)(=O)=O)ccc2O[C@@H]1CN(C)Cc1ccc(Cl)c(Cl)c1	TGFb inhibitor 11µM, IL-1B inflam inh inconclusive, DT40 TDP1 CPT inconclusive
CC(C)C(NC(=O)c1ccco1)C(=O)NCc1ccc(C(=O)O)cc1 (stereo not drawn)	none (no result: TDP1 block)
CN(C)CCNC(=O)c1sc2nc(-c3ccccc3)cc(C(F)(F)F)c2c1N	TGFb inhibitor inconclusive, TDP1 cell noCPT 16µM, IL-1B inflam inh -99, DT40 TDP1 CPT inconclusive, HepG2 tox 11µM
O=C(O)CNC(=O)c1ccc(NC(=O)/C(=C/c2ccccc2)NC(=O)c2ccccc2)cc1	none (no result: TDP1 block)
COc1ccc(Nc2c(-c3ccc(C)o3)nc3cc(C)ccn23)cc1	TGFb inhibitor inconclusive, TDP1 cell noCPT 12µM, DT40 TDP1 CPT 15µM (no result: IL-1B inflam inh)
CC(=O)/C(=C/c1ccccc1)C(=O)Nc1ccccc1C	TGFb inhibitor 13µM, TDP1 cell noCPT 4.6µM, IL-1B inflam inh -104, DT40 TDP1 CPT inconclusive
CCn1c(SCC(=O)Nc2nc(-c3ccccc3)cs2)nnc1-c1ccccc1	TGFb inhibitor inconclusive, TDP1 cell noCPT inconclusive, IL-1B inflam inh -62.7, DT40 TDP1 CPT inconclusive
CC1=C/C(=C/N(C)c2ccccc2)C(=O)S1	TDP1 cell noCPT 26µM, DT40 TDP1 CPT 21µM (no result: TDP1 block)
COc1ccc(N(C(=O)c2ccccc2)S(=O)(=O)c2cccs2)cc1	TDP1 cell noCPT 21µM, DT40 TDP1 CPT inconclusive
CC(C)n1cc(CN2CCC(C(=O)Nc3cccc(-c4cccc(Cl)c4)c3)CC2)cn1	TGFb inhibitor inconclusive, TDP1 cell noCPT inconclusive, DT40 TDP1 CPT inconclusive
CC(=O)c1ccc(N2CCN(C(=S)Nc3ccccc3F)CC2)cc1	TDP1 cell noCPT 7.31µM, DT40 TDP1 CPT inconclusive
CC(=O)Nc1cccc(-c2ccnc3c2CC(C(=O)NCc2cccc(Cl)c2)O3)c1 (stereo not drawn)	TDP1 cell noCPT 4.1µM, DT40 TDP1 CPT 3.3µM (no result: TDP1 block)
Cc1cc2c(nc1C)CCCN2C[C@H](C)O/N=C\[C@@H](C)[C@H](OCc1ccccc1)C(C)C	none (no result: TGFb inhibitor, TDP1 cell noCPT, IL-1B inflam inh, DT40 TDP1 CPT, HepG2 tox)
